Source: PubChem
COUP-TFII inh – NR2F2 transcriptional activity inhibitors, primary screen, cell-based, luciferase reporter, HEK293T, luminescence; 370,000 compounds, 0.7% hits; inhibition, % at 8.6 µM; HEK293T NGFI-A luciferase reporter; AID 686940, 2013;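 active = inhibition above a per-plate cutoff, mean inhibition of test wells between control levels plus 3 SD, cut at about 38% in these data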;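 also: cells cotransfected with COUP-TFII expression vector driving the NGFI-A reporter; 0% = median of COUP-TF2 test wells and 100% = reporter-only cells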
NR5A2 inv ag – LRH-1 (NR5A2) inverse agonists, primary screen, cell-based, luminescence, HEK293T, StAR-luciferase reporter. 360,000 compounds, 0.13% hits. LRH-1 transfected, 24 h. Nuclear receptor subfamily 5 group A member 2 (Homo sapiens), O00482. inhibition, % at 3.6 µM;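 active = inhibition above the mean inhibition of all tested compounds plus 3 SD, cut at about 73% in these data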;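 also: 0% = DMSO wells and 100% = reporter-only cells lacking LRH-1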
NCOA2 inhibitor – inhibition of GAL4-SRC2 driven luciferase reporter, primary screen, SRC2 inhibitor project, cell-based, luminescence; HEK293 GAL4-SRC2 luciferase reporter; inhibition, % at 9 µM; 370,000 compounds, 0.17% hits; AID 651957, 2012;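 active = inhibition above the mean inhibition of all tested compounds plus 3 SD, set per campaign, cut at about 52% in these data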;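 also: 0% = DMSO treated cells and 100% = cells given Gossypol at 36 µM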
SRC3 inh – SRC3 coactivator transcriptional activity inhibitors, primary screen, cell-based, luminescence; 360,000 compounds, 0.17% hits; HEK293 GAL4-SRC3 luciferase reporter; inhibition, % at 3.6 µM; Nuclear receptor coactivator 3 (Homo sapiens), Q9Y6Q9; AID 588352, 2011;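 active = inhibition above a per-campaign cutoff, the mean of all compounds plus 3 SD, cut at about 60% in these data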;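 also: 0% = DMSO-treated cells and 100% = gossypol-treated cells at 36 µM; higher means less SRC3-driven luciferase light from the GAL4 reporter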
NCOA1 inh – SRC1 coactivator transcriptional activity inhibitors, primary screen, cell-based, luminescence; Nuclear receptor coactivator 1 (Homo sapiens), Q15788; HEK293 GAL4-SRC1 luciferase reporter; inhibition, % at 3.6 µM; 360,000 compounds, 0.12% hits;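 active = inhibition above the campaign mean plus 3 SD, with each screening campaign given its own cutoff, cut at about 60% in these data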;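 also: 0% = DMSO treated cells and 100% = gossypol at 36 µM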
Gli-Sufu antag – Gli-Sufu pathway antagonists, primary screen, luciferase luminescence, Sufu-KO-LIGHT cells, uHTS; Sufu-KO-LIGHT fibroblasts, Gli luciferase reporter luminescence; inhibition, % at 5 µM; 340,000 compounds, 0.74% hits; AID 588413, 2011;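 active = inhibition above about 55%, limit read from the data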;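 also: 0% = DMSO-treated cells and 100% = wells with medium but no cells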
Gli-Sufu confirm – Gli-SUFU pathway antagonists, confirmation, single concentration, luciferase luminescence, Sufu-KO-LIGHT cells; 2,500 compounds, 40% hits; shares compounds with Gli-Sufu antag; Gli luciferase reporter; inhibition, % at 5 µM;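 active = mean inhibition at 5 µM reaching about 45%, limit read from the data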;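 also: plate controls were DMSO-treated cells for no effect and wells lacking cells for full effect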
SufuKO cytotox – cytotoxicity in Sufu-KO-LIGHT cells, confirmation, cytotoxicity control for Gli-SUFU antagonist project, cell-based, ATP luminescence, single concentration; shares compounds with Gli-Sufu antag; 2,500 compounds, 32% hits; AID 651994, 2013; cytotoxicity, % at 5 µM;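 active = mean cytotoxicity at 5 µM above about 25%, limit read from the data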;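 also: cells exposed to compound overnight for roughly 16 to 18 hours; plate controls were DMSO wells with cells for no effect and medium without cells for full effect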
Wnt3a counter – Wnt3a reporter signal inhibition, confirmation, counter-screen for Gli-SUFU antagonist project, Wnt-LIGHT cells, luminescence, single concentration; shares compounds with Gli-Sufu antag; Wnt3a-driven luciferase reporter; inhibition, % at 6.25 µM; 2,500 compounds, 20% hits; AID 651995, 2013;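 active = mean inhibition above about 25%, limit read from the data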
Active calls of the source: *. This is a sample that favours compounds with a hit; in the whole collection about 1.3% have one here.

Screening CC(C)(C)n1nc(C2CC2)c(Br)c1NC(=O)c1ccc(Cl)cc1 returned COUP-TFII inh -10 and NCOA2 inhibitor 10.
NC(=O)C1CCN(c2nc(-c3ccc(N)cc3)cs2)CC1 was read as COUP-TFII inh -23.
COc1ccc(-n2nnc3c(SCC(=O)NCc4ccco4)ncnc32)cc1 was read as COUP-TFII inh 12, NR5A2 inv ag -27, NCOA2 inhibitor 1, SRC3 inh 2, NCOA1 inh -6, Gli-Sufu antag 98*, Gli-Sufu confirm 21, SufuKO cytotox 6 and Wnt3a counter 12.
Screening COc1ccc2c(c1)c(C(C)=O)c(C)n2-c1ccccc1 returned COUP-TFII inh 13, NR5A2 inv ag -11, NCOA2 inhibitor 31, SRC3 inh 30, NCOA1 inh 26 and Gli-Sufu antag -6.
CC(=O)N1CCOc2ccc(S(=O)(=O)NC(C)c3ccccc3)cc21 (stereo not drawn) was read as COUP-TFII inh 13, NR5A2 inv ag 12, NCOA2 inhibitor 15, SRC3 inh 28, NCOA1 inh 10, Gli-Sufu antag 61*, Gli-Sufu confirm 24, SufuKO cytotox -6 and Wnt3a counter 1.
C[C@@H]1CN(S(=O)(=O)C(C)(C)C)[C@H](CCO)/C1=C\CCO was read as COUP-TFII inh 12 and NCOA2 inhibitor -18.
O=C(C(=O)N1CCC(CNC(=O)C2COc3ccccc3O2)CC1)c1cc2ccccc2o1 (stereo not drawn) was read as COUP-TFII inh -8 and NCOA2 inhibitor 13.
For COc1ccccc1N1CCN(/N=C/c2ccc(O)c(O)c2)CC1 the results were COUP-TFII inh -12, NCOA2 inhibitor -3, Gli-Sufu antag 55, Gli-Sufu confirm 25, SufuKO cytotox 1 and Wnt3a counter 18.
`NS(=O)(=O)c1ccc(CCNCc2cc(Cl)ccc2OCc2ccccc2)cc1` gave COUP-TFII inh 22, NR5A2 inv ag 2, NCOA2 inhibitor 2, SRC3 inh 12, NCOA1 inh 13, Gli-Sufu antag 56*, Gli-Sufu confirm 23, SufuKO cytotox -6 and Wnt3a counter -17.
For CC(C)c1ccc(NC(=O)N2CCOCC2)cc1 the results were COUP-TFII inh -30, NR5A2 inv ag -44, NCOA2 inhibitor -43, SRC3 inh -52, NCOA1 inh -79, Gli-Sufu antag 60*, Gli-Sufu confirm -11, SufuKO cytotox 4 and Wnt3a counter -55.
For Cc1sc(NC(=O)CSc2nnc(C(C)C)n2C)c(C#N)c1C the results were COUP-TFII inh 5, NR5A2 inv ag 11, NCOA2 inhibitor -22, SRC3 inh 14, NCOA1 inh -5, Gli-Sufu antag 56*, Gli-Sufu confirm 26, SufuKO cytotox 0 and Wnt3a counter -4.
`COc1ccccc1CNC(=O)C1CC(=O)N(c2ccc(C)c(C)c2)C1` (stereo not drawn) gave COUP-TFII inh 5, NR5A2 inv ag 2, NCOA2 inhibitor 12, SRC3 inh 19, NCOA1 inh 1 and Gli-Sufu antag 1.
Screening COc1cc(OC)c(NS(=O)(=O)c2ccc(Cl)c(C(=O)OC(C)C(=O)N3CCCC3)c2)cc1Cl (stereo not drawn) returned COUP-TFII inh 23, NR5A2 inv ag 16, NCOA2 inhibitor 6, SRC3 inh 4, NCOA1 inh 28, Gli-Sufu antag 51, Gli-Sufu confirm 25, SufuKO cytotox 14 and Wnt3a counter -14.
For CC1=C(C(=O)OCC(C)C)C(c2cccc(F)c2)N2C(=O)C(C)SC2=N1 (stereo not drawn) the results were COUP-TFII inh -5, NR5A2 inv ag 5, NCOA2 inhibitor 6, SRC3 inh 8, NCOA1 inh -7, Gli-Sufu antag 65*, Gli-Sufu confirm 11, SufuKO cytotox -3 and Wnt3a counter -12.
`Cc1oc(-c2ccccc2)cc1C(N)=O` gave COUP-TFII inh -9, NR5A2 inv ag -28, NCOA2 inhibitor -7, SRC3 inh 2, NCOA1 inh -6, Gli-Sufu antag 100*, Gli-Sufu confirm 8, SufuKO cytotox 9 and Wnt3a counter -20.
`O=C(c1ccccc1)c1cc([N+](=O)[O-])ccc1N1CCOCC1` gave COUP-TFII inh -9, NR5A2 inv ag 27, NCOA2 inhibitor 13, SRC3 inh 8, NCOA1 inh -9, Gli-Sufu antag 50, Gli-Sufu confirm 56*, SufuKO cytotox 53* and Wnt3a counter -42.
COP(=O)(O)CCOCCC(CC(C)C)NC(=O)OCc1ccccc1 (stereo not drawn) was read as COUP-TFII inh -21 and NCOA2 inhibitor 8.
Screening Cc1ccc(S(=O)(=O)N2CCC(C(=O)N[C@@H](C)C(=O)Nc3ccc4c(c3)OCO4)CC2)cc1 returned COUP-TFII inh 1, NR5A2 inv ag 3, NCOA2 inhibitor -17, SRC3 inh -5, NCOA1 inh -30, Gli-Sufu antag 53, Gli-Sufu confirm 21, SufuKO cytotox 15 and Wnt3a counter -4.
Screening Cc1cc(C)c(Cn2cnc(-c3ccc([N+](=O)[O-])cc3)c2)c(C)c1 returned COUP-TFII inh 30, NR5A2 inv ag 6, NCOA2 inhibitor 15, SRC3 inh 9, NCOA1 inh 2, Gli-Sufu antag 55*, Gli-Sufu confirm 30, SufuKO cytotox 28* and Wnt3a counter -44.
Screening COc1ccc(CCNC(=O)c2cc3c(=O)n4ccccc4nc3n(CCN3CCOCC3)c2=N)cc1 returned COUP-TFII inh 10, NR5A2 inv ag 28, NCOA2 inhibitor 7, SRC3 inh 6, NCOA1 inh 22, Gli-Sufu antag 66*, Gli-Sufu confirm 21, SufuKO cytotox 5 and Wnt3a counter -46.
Cc1ccc(OCCN2CCN(C(=O)CCC(=O)Nc3nnc(C)s3)CC2)cc1 was read as COUP-TFII inh -4, NR5A2 inv ag 0, NCOA2 inhibitor 8, SRC3 inh -1, NCOA1 inh 0 and Gli-Sufu antag 2.
